High-throughput results from PubChem.
UCHL1 inh: inhibitors of human UCHL1 deubiquitinase; P09936; AID 1645859; inhibition, % at 20 µM; 47,000 compounds, 0.2% hits; purified UCHL1, Ub-rhodamine cleavage fluorescence
Target sequence (P09936 whole entry, looked up): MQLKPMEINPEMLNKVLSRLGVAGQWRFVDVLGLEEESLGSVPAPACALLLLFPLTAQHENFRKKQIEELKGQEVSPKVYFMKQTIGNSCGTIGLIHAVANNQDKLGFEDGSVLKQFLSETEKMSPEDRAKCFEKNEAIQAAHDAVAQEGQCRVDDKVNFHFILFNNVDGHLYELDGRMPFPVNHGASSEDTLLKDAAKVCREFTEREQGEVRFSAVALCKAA
USP10 block: blocks human USP10 ubiquitin-rhodamine cleavage; inhibition, % at 20 µM; 47,000 compounds, 1.1% hits; AID 1645856; purified USP10, Ub-rhodamine fluorescence, 60 min
USP7 inh: human USP7 deubiquitinase inhibition. 47,000 compounds, 0.3% hits. Q93009. purified USP7, Ub-rhodamine cleavage fluorescence. inhibition, % at 20 µM
USP8 block: human USP8 deubiquitinase inhibition; purified USP8, Ub-rhodamine cleavage fluorescence, 30 min; P40818; inhibition, % at 20 µM; 47,000 compounds, 4.2% hits
A number is an active result; . = inactive. Shown are actives, neighbours in structure and some others; about 4.6% of the full set was active somewhere. Rule as the data show it: active = inhibition above about 30%; inactive = the rest.

SMILES	UCHL1 inh	USP10 block	USP7 inh	USP8 block
CN1CCN(CCNC(=O)c2cnn3c4c(cnc23)CCCCCC4)CC1	.	.	.	.
O=c1c2cnc(N3CCN(c4ccccc4)CC3)nc2ccn1Cc1ccc2c(c1)OCO2	.	.	.	.
COc1ccc(OCC(=O)Nc2ccc3c(c2)NC(=O)C(C)O3)cc1 (stereo not given)	.	.	.	.
Cc1sc(NC(=O)C2(c3ccc(Cl)cc3)CCC2)nc1-c1ccc2c(c1)CCN2C(=O)c1ccccc1F	.	.	.	.
Cn1ccc(-c2nc3ccccc3[nH]2)n1	.	.	.	30
Cc1ccc(NCc2cc3c(-c4ccc(F)cc4)nn(-c4ccccc4)c3[nH]c2=O)cc1C	.	.	.	77
Cc1cccc(OCC(=O)Nc2ccc3c(c2)NC(=O)C(C)O3)c1 (stereo not given)	.	.	.	35
Cc1c(C(=O)OCCOc2ccccc2)[nH]c2c1C(=O)CC(c1ccc(F)cc1)C2 (stereo not given)	.	.	.	.
Cc1ccc(NC(=O)c2nc(C3CCC3)oc2C)c(F)c1	.	.	.	.
N#Cc1c(SCCO)nc(N2CCCC2)c2c1CCCC2	.	.	.	.
Cn1ccc(CN2CCN(Cc3ccccc3F)CC2)cc1=O	.	.	.	.
CN(Cc1ccccc1)C(=O)CCn1cnc2c(-c3ccc(F)cc3)noc2c1=O	.	.	.	.
COc1cccc(C2c3[nH]c4ccccc4c3C[C@H]3C(=O)N(c4ccc5c(c4)OCCO5)C(=O)N23)c1 (stereo not given in full)	.	.	.	.
Cc1sc(NC(=O)CNc2ccccc2)nc1-c1ccc2c(c1)CCN2C(=O)C1CCCCC1	.	.	.	63
Cc1cccc(NC(=O)CNC(=O)c2ccc(-c3noc(C4CCCC4)n3)cc2)c1C	.	59	.	.
COc1ccc(CNC(=O)c2c(O)c3cccnc3n(-c3ccccc3)c2=O)cc1	.	.	.	84
COc1ccc(C2c3c(-c4ccccc4O)n[nH]c3C(=O)N2Cc2ccncc2)cc1OC (stereo not given)	.	.	.	.
CC(NC(=O)c1ccccc1)c1nc2ccccc2n1CC(=O)Nc1ccc(OC(F)(F)F)cc1 (stereo not given)	.	.	.	33
CC(NC(=O)c1ccccc1)c1nc2ccccc2n1CC(=O)NC1CCCCC1 (stereo not given)	.	.	.	65
Cc1sc(NC(=O)CN2CCc3ccccc3C2)nc1-c1ccc2c(c1)CCN2C(=O)C(C)C	.	.	.	47
O=C(NCC1COCCO1)c1ccc(CN2C(=O)CCn3nc(-c4ccccc4)cc32)cc1 (stereo not given)	.	.	.	.
CCN1CCN(c2cc(C)c3cc(NC(=O)c4ccco4)ccc3n2)CC1	.	.	.	48
CC(=O)Nc1ccc2nc(N3CCC(C(=O)N4CCN(C)CC4)CC3)cc(C)c2c1	.	.	.	31
Cc1cc(N2CCCCC2)nc2ccc(NC(=O)c3ccco3)cc12	.	.	.	58
O=C(COc1ccccc1-c1nnc(-c2ccccc2)o1)NCc1ccccc1Cl	.	.	.	.
SMILES	UCHL1 inh	USP10 block	USP7 inh	USP8 block
O=C(CSc1ncccc1C(=O)Nc1ccnn1Cc1cccnc1)Nc1ccc2c(c1)OCO2	.	.	.	45
COc1cc(OC)c(NC(C)C(=O)Nc2ccc3c(c2)OCO3)cc1Cl (stereo not given)	.	.	.	37
O=C(O)c1c(CNCc2cccnc2)c2ccccc2n1Cc1ccccc1F	.	.	.	.
Cc1ccc(-c2nn(-c3ccccc3)c3[nH]c(=O)c(CNCc4ccccc4)cc23)cc1	.	.	.	56
Cc1nc(CNC(=O)[C@H]2CCCN2C(=O)c2cccc(F)c2)cs1	.	.	.	.
Cc1nc(CNC(=O)c2ccc(-c3noc(C4CC4)n3)cc2)no1	.	.	.	.
O=C(/C=C/c1ccc(Br)cc1)N1CCc2ccccc2C1	.	.	.	.
COc1ccc(OC)c(C(=O)Nc2ccc3c(c2)NC(=O)C(C)O3)c1 (stereo not given)	.	.	.	.
CNc1cc(C(=O)N2CCC(C3CC=CCN(Cc4cccc(OC)c4)C3=O)CC2)ccn1 (stereo not given)	.	.	.	.
COc1ccc(-c2c(NC(=O)C3COc4ccccc4O3)n[nH]c2C)cc1OC (stereo not given)	.	.	.	.
Cc1noc(C)c1C(=O)N1CCCCC1c1cc(C)n2ccnc2n1 (stereo not given)	.	.	.	.
c1ccc(-c2cc3c(N4CCc5ccccc5C4)ncnc3s2)cc1	.	.	.	53
CCOc1cccc2cc(-c3cc(=O)oc4cc(OC)ccc34)oc12	.	.	.	51
